LmPK inh = LmPK (Leishmania mexicana) enzyme inhibition; actives 0.37% (n = 290,000); Potency, µM (doses to about 57.5 µM), for the others: at the highest dose activity change, negative = inhibition, usual class: inhibitors; Q27686; purified LmPK, Kinase-Glo ATP luminescence, 1 h; further: potency means the concentration at half of the fitted maximal effect; on the % scale 0 is the no-effect control and ±100 the full control effect
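Kinase-Glo luminescence read after 1 h RT reaction of 0.1 nM LmPK with 0.5 mM PEP and 0.1 mM ADP. Activity scaled between uninhibited and enzyme-free controls.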
TbPYK inhibitor = blocks Trypanosoma brucei pyruvate kinase; Q57TT1; TbPYK enzyme, Kinase-Glo Plus ATP luminescence, 45 min; Potency, µM (top dose mostly 76.8 µM), inactives show at the top dose activity, negative = inhibition, hits mostly inhibitors; actives 0.12% (n = 410,000); further: potency means the concentration at half of the fitted maximal effect; on the % scale 0 is the no-effect control and ±100 the full control effect; nearly all actives have a fitted effect of over 50% in size
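ADP (130 uM final) triggers the TbPYK reaction after compound addition; incubation is 45 min at room temperature. Kinase-Glo Plus is then added and luminescence imaged. Normalized data are fitted to concentration-effect curves.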
Cycloheximide cs = counter-screen hit for Shiga toxin inhibitors, cycloheximide | cell reporter, cycloheximide protein synthesis inhibition counterscreen | max response, % | actives 12% (n = 300,000); in the data active means max response mostly above about 13%, no sharp cut-off; inactive means mostly below about 14%; further: read at 38.3 µM for the half of the compounds with a filed dose; 0% is about no effect
Sm TGR block = inhibitors of Schistosoma mansoni thioredoxin glutathione reductase; AID 485364; Q962Y6; Potency, µM (doses to about 114 µM), without a hit: top-dose activity change, negative = inhibition, most hits filed as inhibitors; purified TGR, DTNB reduction, TNB absorbance 405 nm; actives 3% (n = 360,000); further: potency means the concentration at half of the fitted maximal effect; on the % scale 0 is the no-effect control and ±100 the full control effect; nearly all actives have a fitted effect of over 60% in size
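Kinetic colorimetric format: TGR-catalysed, NADPH-driven DTNB reduction monitored via TNB absorbance. Enzyme dispensed at 20 nM; compound exposure 15 min at room temperature before reaction start.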
Giardia FBPA inh = Giardia lamblia aldolase inhibition. AID 2451. Potency, µM (top dose mostly 59.6 µM), without a hit: at the highest dose activity, negative = inhibition, usual class: inhibitors. A8B2U2. actives 0.71% (n = 290,000). purified Giardia FBPA; further: potency means the concentration at half of the fitted maximal effect; on the % scale 0 is the no-effect control and ±100 the full control effect; nearly all actives have a fitted effect of over 55% in size
Target sequence (A8B2U2 whole entry, looked up): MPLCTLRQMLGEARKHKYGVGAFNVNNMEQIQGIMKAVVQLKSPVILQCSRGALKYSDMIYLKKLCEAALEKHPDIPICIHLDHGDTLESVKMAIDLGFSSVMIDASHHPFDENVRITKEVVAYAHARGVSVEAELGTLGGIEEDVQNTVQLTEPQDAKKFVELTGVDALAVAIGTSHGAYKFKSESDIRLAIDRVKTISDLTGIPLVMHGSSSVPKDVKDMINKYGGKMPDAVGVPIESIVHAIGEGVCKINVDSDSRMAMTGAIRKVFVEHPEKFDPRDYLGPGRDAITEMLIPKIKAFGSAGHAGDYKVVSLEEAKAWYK
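40 nM FBPA preincubated 10 min at RT with compound (up to 57.5 uM final), then substrate plus GAPDH/TPI/NAD/arsenate coupling and diaphorase/resazurin added. Fluorescence read after 20 min at RT, 525/598 nm.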
Shiga inhibitor = Shiga toxin inhibition. Vero cells, Shiga toxin protein synthesis inhibition reporter. inhibition, % at 38.7 µM. actives 9.2% (n = 290,000); in the data active means inhibition mostly above about 28%, no sharp cut-off; inactive means mostly below about 43%; further: 0% is about no effect
An asterisk follows results filed as active; u = inconclusive; x = not tested or not shown; [ ] = another dose, or the depositor's remark. The full list was thinned out, with hits kept by preference. Unless noted, the call rests on the fitted dose curve; in most records, active means well fitted curve in the direction sought with a large enough effect; inconclusive means small, poorly fitted or top-dose-only effect, or another doubt; inactive means no such curve, though single readings can be large; an effect the other way counts as inactive or inconclusive.

SMILES | LmPK inh | TbPYK inhibitor | Cycloheximide cs | Sm TGR block | Giardia FBPA inh | Shiga inhibitor
CCOc1ccc(C(=O)NCc2ccco2)cc1 | 0% | -4% | 41* | 10%[11.4 µM] | u | 63*
CCOC(=O)/C(N=Nc1ccc2c(c1)OCO2)=C(\C)O | -11% | -3% | 51* | -1% | -2% | 92*
CCC1CCCCN1C(=O)CSc1nnc(-c2ccco2)o1 (stereo not given) | -4% | 6% | 37* | u | 0% | 62*
O=C(CSc1ccsc1[N+](=O)[O-])Nc1cc(F)ccc1F | 0% | 4% | 19* | 35µM* | -12% | 45*
CCN(CC)CCOC(=O)c1c(C)oc2ccc(OC)cc12 | -1% | 0% | 17 | 0% | -9% | 61*
O=C(c1ccc2c(=O)n(Cc3ccc(Cl)cc3)c(=S)[nH]c2c1)N1CCOCC1 | 2% | -26% | 26* | -4% | u | 23*
Nc1nnc(Cc2ccc(Cl)cc2Cl)s1 | -3% | 7% | 1 | -8% | 2% | -12
O=C(Nc1ccccc1)c1cccn(Cc2ccccc2)c1=O | -2% | -1% | 34* | 6% | 5% | 98*
COc1ccc(NC(=O)c2sccc2C)c([N+](=O)[O-])c1 | -9% | -3% | 32* | 17% | -9% | 87
Nc1ccc(Nc2nc(-c3cccs3)cs2)cc1 | -3% | -7% | -1 | -8% | -1% | 8
O=C(CCCCCN1C(=O)[C@@H]2Cc3ccccc3CN2C1=O)Nc1ccccc1Cl | 2% | 29% | 30* | 3% | -8% | 30
CCOC(=O)C1(CC)NC(c2ccco2)C2C(=O)N(c3ccc(C)cc3)C(=O)C21 (stereo not given) | 6% | 1% | 10 | 45µM* | -10% | -8
CCCc1cc(=O)oc2c(C)c3c(cc12)CN(CCc1ccc(Cl)cc1)CO3 | x | -1% | x | -2% | x | x
COc1oc(=O)c2cc(N)ccc2c1Cl | x | x | 62* | x | 0% | 71*
Cc1ccc(Nc2nc(N)c([N+](=O)[O-])c(NCc3ccco3)n2)cc1C | 1% | -6% | 67* | -3% | -9% | 54*
CS/C(=C\[N+](=O)[O-])Nc1ccc(Cl)cc1 | 9% | 1% | -2 | 0.1µM* | 8% | -5
CCOc1ccccc1NC(=O)Cn1c(=O)n(Cc2ccc(OC)cc2)c(=O)c2oc3ccccc3c21 | x | -6% | x | -2% | x | x
Cc1ccccc1CSc1cn(CC(=O)N2CCCC2)c2ccccc12 | x | 2% | x | 26% | x | x
CC(=O)c1ccc(C(=O)Nc2sc3c(c2C(N)=O)CCN(Cc2ccccc2)C3)cc1 | 0% | x | -1 | -1% | u | -1
Cc1cc(N/C=C2\CCCCC2=O)no1 | -10% | 1% | 16* | 7% | -9% | 38
COc1ccc(CC(=O)N/N=C(\C)c2cccnc2)cc1 | 4% | -6% | 1 | -22% | -14% | 2
Cc1ccccc1/C=C1\SC(=S)N(/N=C/c2cc([N+](=O)[O-])ccc2O)C1=O | 13% | -24% | -9 | -19% | 13% | 17
O=C(Nc1nnc(C2CCCCC2)s1)c1ccc(Br)s1 | -10% | 4% | 7 | 2% | 0% | -3
O=[N+]([O-])c1cc(/C=N/N2CCCCC2)ccc1Cl | 0% | -4% | 18* | -21% | -3% | 72*
CCS(=O)(=O)c1ncc(Cl)c(C(=O)N(Cc2ccccc2)Cc2ccco2)n1 | x | 1% | x | 8.9µM* | x | x
SMILES | LmPK inh | TbPYK inhibitor | Cycloheximide cs | Sm TGR block | Giardia FBPA inh | Shiga inhibitor
O=C(CNc1ccc2ccccc2c1)N/N=C/c1ccncc1 | 7% | -9% | 2 | -22% | -19% | -7
C/C(CC(=O)Nc1cccc(Br)c1)=N\NC(=O)c1ccc(O)cc1O | 0% | -4% | 31* | -20% | -1% | 65*
COc1ccccc1NC(=O)c1oc2ccccc2c1NC(=O)Cc1ccccc1 | x | -17% | x | 1% | x | x
O=C(O)C1CCCCC1C(=O)Nc1ccc2c(c1)OCCO2 (stereo not given) | 3% | 4% | 34* | -2% | 4% | 102*
CCOc1ccccc1Nc1nc(-c2cccc(Cl)c2)c2c(n1)-c1ccccc1OC2 | x | 5% | x | u | x | x
c1coc(CNc2nc3ccccc3s2)c1 | 1% | -6% | 51* | -33% | 9% | 80*
CCCCC1=CC2=C(c3ccco3)C(=O)C(C)(OC(=O)c3ccc(OC)cc3)C(=O)C2=CN1Cc1ccc(OC)cc1 (stereo not given) | -7%[11.5 µM] | x | 3 | -2% | u | -16
COc1ccc(/C=N/NC(=O)c2cccc([N+](=O)[O-])c2)cc1O | -3% | -1% | 25* | x | -3% | 102*
COc1ccc(OC)c(NC(=O)c2cc(-c3ccc(C)cc3O)n[nH]2)c1 | 8% | 6% | 10 | -9% | 8% | 1
Cc1nc2cc(NC(=O)N3CCCC3)ccc2n1C | 1% | 1% | 3 | -3% | -2% | 11
COc1cc(NC(=S)NCCc2ccccc2)c(OC)cc1NC(=O)CC(C)C | 13% | -17% | -2 | -32% | -12% | -17
Cc1ccc(NC(=O)CSc2ncc3c(n2)-c2ccccc2N(C)S3(=O)=O)c(Cl)c1 | x | 1% | x | -10% | x | x
COc1cc(/C=N/NC(=O)CSc2ccccn2)ccc1O | -5% | 4% | 6 | 0% | 2% | 23
c1cnc2nc3c4ccccc4c4ccccc4c3nc2c1 | x | 1% | x | x | x | x
O=C(COc1ccccc1)NCC(c1ccc(Cl)cc1)N1CCCCC1 (stereo not given) | x | 0% | x | 5% | x | x
NC(=O)c1cccnc1Nc1cccc(F)c1 | 5% | 1% | 12 | -1% | 0% | 37
CCOc1ccccc1CNC(=O)CC(C)n1ccc(C)n1 (stereo not given) | x | -1% | x | 1% | x | x
O=C(O)c1cnn(-c2nc(-c3ccc(Cl)cc3)cs2)c1C(F)(F)F | 0% | 5% | 53* | 0% | 11% | 82*
Cc1c(C)n(Cc2ccccc2)c2ncnc(NN)c12 | 0% | 2% | 15* | -5% | -5% | 60
COc1ccc(Cl)cc1C(=O)O/N=C(\N)c1ccccn1 | 0% | 0% | 41* | -17% | 11% | 60*
CCOC(=O)C1C(=O)C=C(Nc2ccccc2F)CC1c1ccccc1 (stereo not given) | -1% | -9% | 46* | -16% | 2% | 54*
CCOc1ccc(NC(=O)CN(C)C(=O)c2ccccc2-n2cnnn2)cc1OCC | x | -1% | x | -1% | x | x
Cc1cc(=O)c2cc3nc(-c4cccnc4)oc3c(Br)c2o1 | -2% | x | 15* | -12% | -8% | 42
COc1ccc(N2CCN(C(=O)COC(=O)[C@@H](NC(=O)OCc3ccccc3)C(C)C)CC2)cc1 | x | -6% | x | x | x | x
Cc1cccc(OCCSc2nncn2C)c1 | 4% | 1% | 33* | -1% | 6% | 35
COc1ccc(N2CCN(C(c3ccccc3)c3sc4nc(-c5ccco5)nn4c3O)CC2)cc1 (stereo not given) | x | -3% | x | 3% | x | x

Screens: PubChem, National Center for Advancing Translational Sciences (NCATS)
